Reference: article PMC5540273 (PLoS ONE, 2017)
Read-outs that look alike come from different tables or passages of the source.

Tests used:
[1] = system: RPS6KA4(Kin.Dom.1-N-terminal); conditions: n = 1
[2] = system: RPS6KA4(Kin.Dom.2-C-terminal); conditions: n = 1
[3] = system: RPS6KA5(Kin.Dom.1-N-terminal); conditions: concentration: 1 μM, replicates: in singlicate; n = 1
[4] = system: RPS6KA5(Kin.Dom.2-C-terminal); conditions: concentration: 1 μM, replicates: in singlicate; n = 1
[5] = system: T1, RSK1(Kin.Dom.1-N-terminal); conditions: concentration: 1 μM, replicates: in singlicate; n = 1
T1 construct: gene RPS6KA1

[6] = system: T2, RSK1(Kin.Dom.2-C-terminal); conditions: concentration: 1 μM, replicates: in singlicate; n = 1
T2 construct: gene RPS6KA1

[7] = system: T3, RSK2(Kin.Dom.1-N-terminal); conditions: concentration: 1 μM, replicates: in singlicate; n = 1
T3 construct: gene RPS6KA3

[8] = system: T4, RSK2(Kin.Dom.2-C-terminal); conditions: concentration: 1 μM, replicates: in singlicate; n = 1
T4 construct: gene RPS6KA3

[9] = system: T5, RSK3(Kin.Dom.1-N-terminal); conditions: concentration: 1 μM, replicates: in singlicate; n = 1
T5 construct: gene RPS6KA2

[10] = system: T6, RSK3(Kin.Dom.2-C-terminal); conditions: concentration: 1 μM, replicates: in singlicate; n = 1
T6 construct: gene RPS6KA2

[11] = concentration: 1 μM, replicates: in singlicate
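Also: KINOMEscan kinase panel screen.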

SMILES | %Inh [1, 11] | %Inh [2, 11] | %Inh [3] | %Inh [4] | %Inh [5] | %Inh [6] | %Inh [7] | %Inh [8] | %Inh [9] | %Inh [10] | %Inh ([1]; 1 µM) | %Inh ([2]; 1 µM)
Cc1ccc(S(=O)(=O)Nc2ccc(Nc3nccc(Nc4cccc5[nH]ncc45)n3)cc2)cc1 [GSK581271] | 0% | 0% | 0% | 0% | 1% | 14% | 15% | 0% | 5% | 0% | – | –
COc1cc(Nc2nccc(-c3c(-c4cccc(NC(=O)c5c(F)cccc5F)c4)nn4ncccc34)n2)cc(OC)c1OC [GSK327238] | 55% | 0% | 43% | 3% | 97.3% | 25% | 84% | 0% | 96.8% | 0% | – | –
NCCCC(NC(=O)c1cc(Br)c(-c2ccnc3[nH]ccc23)s1)c1ccccc1.O=C(O)C(F)(F)F.O=C(O)C(F)(F)F (stereo not shown) [GSK1287544] | 53% | 1% | 51% | 5% | 0% | 0% | 29% | 0% | 12% | 0% | – | –
Cl.c1ccc(-c2ccc3c(Nc4ccc5[nH]ncc5c4)ccnc3c2)nc1 [GW440137] | 0% | 0% | 2% | 34% | 20% | 6% | 0% | 0% | 6% | 0% | – | –
CCn1c(-c2nonc2N)nc2c(C#CC(C)(C)O)ncc(OCCCCN)c21.O=C(O)C(F)(F)F.O=C(O)C(F)(F)F [GSK507274] | – | – | 37% | 74% | 18% | 0% | 19% | 0% | 11% | 6% | 10% | 99%
COc1ccc(Nc2nccc(NCCNC(=O)c3cc4ccccc4s3)n2)cc1 [GSK1379896] | 0% | 0% | 3% | 0% | 0% | 0% | 0% | 23% | 0% | 0% | – | –
Cc1ccc(C)c(NC(=O)NC2CCN(c3ccnc(Nc4ccc(F)cc4)n3)C2)c1 (stereo not shown) [GSK1379720] | 8% | 0% | 0% | 22% | 13% | 0% | 3% | 0% | 0% | 0% | – | –
CN1CCN(Cc2cccc(-c3ccc4c(Nc5ccc(Oc6ccccc6)cc5)ccnc4c3)c2)CC1 [GW578342] | 0% | 0% | 0% | 21% | 26% | 99.1% | 0% | 15% | 0% | 7% | – | –
O=C(Nc1cccc(-c2nn3ncccc3c2-c2ccnc(Nc3ccccc3)n2)c1)c1c(F)cccc1F [GSK198271] | 18% | 0% | 18% | 0% | 95.3% | 5% | 0% | 0% | 37% | 17% | – | –
COc1cccc(C2=C(Nc3ccc(Cl)c(C(=O)O)c3)C(=O)NC2=O)c1 [SB-390769] | 17% | 0% | 13% | 0% | 29% | 0% | 100% | 20% | 14% | 0% | – | –
Cl.Cl.NCC(C(=O)Nc1cc(Br)c(-c2ccnc3[nH]ccc23)s1)c1ccccc1 (stereo not shown) [GSK1269851] | 18% | 1% | 10% | 5% | 6% | 0% | 24% | 2% | 100% | 3% | – | –
Cn1cc(-c2ccc3c(c2)CCN3C(=O)Cc2cccc(F)c2)c2c(N)ncnc21 [GSK2603358] | 7% | 0% | 35% | 0% | 20% | 3% | 0% | 0% | 20% | 0% | – | –
Cc1ccc(C(=O)Nc2ccc(Nc3ccnc4cc(-c5nccs5)ccc34)cc2O)cc1.Cl [GW494702] | 0% | 0% | 0% | 0% | 0% | 0% | 0% | 30% | 11% | 0% | – | –
CNC(=O)c1ccccc1Nc1nc(Nc2ccc(N3CCOCC3)cc2)ncc1Cl.Cl [GSK1576028] | 99.7% | 0% | 90% | 44% | 100% | 54% | 100% | 0% | 99.3% | 25% | – | –
c1ccc(-c2cnc3nccnn23)cc1 [AH20685] | 0% | 0% | 9% | 0% | 0% | 0% | 0% | 0% | 0% | 0% | – | –
Cl.c1ccc(-c2ccc3c(Nc4ccc5[nH]ccc5c4)ccnc3c2)nc1 [GW440138] | 0% | 0% | 0% | 3% | 0% | 0% | 0% | 0% | 0% | 15% | – | –
Cl.Cl.NCC(NC(=O)c1cc(-c2ccccc2)c(-c2ccnc3[nH]ccc23)s1)c1ccccc1 (stereo not shown) [GSK1321561] | 24% | 0% | 4% | 0% | 0% | 62% | 14% | 61% | 0% | 0% | – | –
COc1cc2c(cc1OCCN1CCNCC1)ncc1c3ccc(C#N)cc3[nH]c21 | 0% | 20% | 0% | 38% | 13% | 12% | 54% | 0% | 16% | 0% | – | –
COC(=O)Nc1nc2ccc(Oc3ccc(NC(=O)Nc4cc(C(F)(F)F)ccc4F)cc3)cc2n1C.Cl [GW692089] | 6% | 0% | 0% | 0% | 0% | 0% | 40% | 0% | 0% | 0% | – | –
CC(C)(C)c1ccc2nccc(Nc3cccc(O)c3)c2c1 [GW856795] | 0% | 0% | 0% | 0% | 0% | 0% | 0% | 49% | 19% | 30% | – | –
CN1CCN(CCCNc2nccc(-c3c(-c4ccc(F)cc4)nn4cc(C(F)(F)F)ccc34)n2)CC1 [GW621581] | 10% | 0% | 26% | 0% | 0% | 44% | 0% | 17% | 10% | 0% | – | –
CCS(=O)(=O)c1ccc(OC)c(Nc2nccc(-c3c(-c4cccc(NC(=O)c5c(F)cccc5F)c4)nn4ncccc34)n2)c1 [GSK326180] | 16% | 0% | 25% | 0% | 64% | 0% | 0% | 0% | 29% | 0% | – | –
